High-throughput results from PubChem BioAssay.
HEK293 tox: qHTS of GLP-1 Receptor Inverse Agonists: Cytotox Screen; HEK293 cAMP-luciferase reporter cells, luminescence, 24 h; Potency, µM (highest dose often 38.3 µM), inactives show at the highest dose activity change, negative = inhibition, most hits filed as inhibitors; 410,000 compounds, 0.13% hits;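 note: loss of luciferase light is scored as toxicity; % is set by controls: 0 for no effect and ±100 for the full control effect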
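Here, cytotoxicity is scored as loss of luminescence. The MLSMR collection was tested on cells seeded in medium containing 10% Nu serum, with a 24 hr compound exposure preceded by 12 hours of culture.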
PTHR1 agonist: qHTS for PTHR1 Agonists: Primary Screen | Parathyroid hormone/parathyroid hormone-related peptide receptor (Homo sapiens), Q03431 | HEK293 GP2 PTHR1 cells, GloSensor cAMP luminescence, 1 h | Potency, µM (highest dose often 115 µM), for the others: top-dose activation, actives largely listed as activators | 410,000 compounds, 0.075% hits | AID 743266, 2014; note: nearly all actives have a fitted effect of over 55% in size
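HEK-293-derived GP2 cells expressing PTHR1 and a GloSensor cAMP reporter, 3,000/well, plated overnight, given luciferin plus IBMX (each 0.5 mM as added) for 1 h at 37 °C, then compound for 1 h at 37 °C. Luminescence was read after 15 min at room temperature.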
RGS4 inh: Inhibitors of Regulator of G Protein Signaling (RGS) 4: qHTS. Regulator of G-protein signaling 4 (Homo sapiens), P49798. Transcreener GDP fluorescence polarization, RGS4-accelerated GTP hydrolysis. Potency, µM (series often up to 114 µM), inactives show at the highest dose activity change, negative = inhibition, usual class: inhibitors. 390,000 compounds, 0.039% hits. AID 504845, 2011; note: % is set by controls: 0 for no effect and ±100 for the full control effect; nearly all actives have a fitted effect of over 75% in size
Target sequence (P49798 whole entry, looked up): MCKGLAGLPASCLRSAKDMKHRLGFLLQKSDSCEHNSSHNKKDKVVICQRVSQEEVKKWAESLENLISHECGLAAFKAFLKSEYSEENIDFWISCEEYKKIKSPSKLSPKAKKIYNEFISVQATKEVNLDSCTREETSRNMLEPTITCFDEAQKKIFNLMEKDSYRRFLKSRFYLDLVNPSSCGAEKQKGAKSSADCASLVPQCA
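MLSMR compounds (23 nl, pin-transferred) preincubated 10 min at room temperature with a 500nM (2x) first reagent, then RGS4 at 900nM (2x) plus Transcreener GDP mix added; fluorescence polarization (620/688 nm) read before and after 90 min at 30 °C.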
GLP-1R agonist: qHTS of GLP-1 Receptor Agonists; Glucagon-like peptide 1 receptor (Homo sapiens), P43220; HEK293 GLP-1R CRE-luciferase, luminescence, 4-6 h; cells express a hypersensitive GLP-1R form; Potency, µM (doses to about 45.6 µM), for the others: top-dose activation, usual class: activators; 380,000 compounds, 0.007% hits; AID 624172, 2012; note: % of control where 0% means no effect
Target sequence (P43220 whole entry, looked up): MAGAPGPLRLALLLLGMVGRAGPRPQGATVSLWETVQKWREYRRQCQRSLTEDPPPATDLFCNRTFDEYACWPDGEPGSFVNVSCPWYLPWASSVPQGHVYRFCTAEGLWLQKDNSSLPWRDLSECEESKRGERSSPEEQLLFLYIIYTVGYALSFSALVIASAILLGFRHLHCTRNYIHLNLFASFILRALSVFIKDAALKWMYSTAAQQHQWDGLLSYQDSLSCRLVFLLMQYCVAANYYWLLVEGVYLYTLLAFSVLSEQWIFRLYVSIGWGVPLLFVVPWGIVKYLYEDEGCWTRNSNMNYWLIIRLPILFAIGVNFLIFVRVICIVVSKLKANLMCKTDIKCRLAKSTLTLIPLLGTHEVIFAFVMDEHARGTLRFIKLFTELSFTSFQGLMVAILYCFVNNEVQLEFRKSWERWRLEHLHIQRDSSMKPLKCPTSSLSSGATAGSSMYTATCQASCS
GLP-1R inv ag: qHTS of GLP-1 Receptor Inverse Agonists (Inhibition Mode). HEK293 GLP-1R CRE-luciferase, luminescence, 24 h; GLP-1R form is constitutively active. 410,000 compounds, 1.6% hits. Glucagon-like peptide 1 receptor (Homo sapiens), P43220. Potency, µM (titrated, usually from 38.3 µM), for the others: at the top dose activity change, negative = inhibition, actives largely listed as inhibitors; note: % is set by controls: 0 for no effect and ±100 for the full control effect; nearly all actives have a fitted effect of over 55% in size
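HEK293 cells stably co-expressing constitutively active GLP-1R and a cAMP-responsive luciferase reporter were seeded in DMEM with 10% Nu serum, given compounds after 12 h, and incubated 24 h at 37 deg C. Luminescence was then read.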
* = called active by the depositor; i = inactive; ? = inconclusive; · = not tested or not shown; [ ] = remark or other dose. Shown are actives, neighbours in structure and some others; about 1.7% of the full set was active somewhere. Calls come from the whole dose curve; as a rule, active = well fitted curve in the direction sought with a large enough effect; inconclusive = small, poorly fitted or top-dose-only effect, or another doubt; inactive = no such curve, though single readings can be large; an effect the other way counts as inactive or inconclusive. Potency is the fitted concentration of half-maximal effect.

SMILES | HEK293 tox | PTHR1 agonist | RGS4 inh | GLP-1R agonist | GLP-1R inv ag
CC(/C=N/NC(=O)c1ccncc1)=C\c1ccccc1 | -11.8% | 19.5%[57.5 µM] | -1.9% | 2.4% | 5.0%
O=C(NCCc1ccc(F)cc1)NC12CC3CC(CC(C3)C1)C2 | 14.7% | i | 2.7% | -0.1% | ?
CCN1C(N(C)CCc2c[nH]c3ccccc23)=N[C@@H](c2cccc(C(F)(F)F)c2)C(C(=O)OC)=C1C | -12.1% | -24.8% | -16.8% | -1.4% | 10µM*
CC#CCC(C)[C@H](O)/C=C/C1[C@H](O)C[C@@H]2C/C(=C\CCCC(=O)O)C[C@H]12 (stereo not given in full) | · | · | · | -4.1% | ·
CCOc1ccc(NCc2nnc(SCc3ccc(Cl)cc3)n2-c2ccccc2)cc1 | -9.8% | -11.1% | 11.7% | -7.1% | 10µM*
COc1ccccc1NC(=S)NC1CCCCCCCCCCC1 | 0.501µM* | i | 11.6% | -5.1% | ?
COc1cc(CN2CCN(c3cccc(Cl)c3)CC2)cc(OC)c1OC | ? | i | 2.0% | 9.0% | 5.01µM*
CCN(CC(=O)NCc1ccc(Cl)cc1)C(=O)CSc1ccc(Br)cc1 | 3.8% | -42.5% | -6.2% | 0.0% | 6.31µM*
COc1ccccc1N(Cc1ccccc1)S(=O)(=O)c1cccc(C(=O)NC2CC(C)(C)NC(C)(C)C2)c1 | ? | -19.5% | -32.8% | -30.4% | 5.01µM*
COc1ccc(-c2nc3ccccc3n2Cc2ccc(C)cc2)cc1 | -26.1% | -13.4% | -4.9% | 3.3% | ?
O=[N+]([O-])c1ccccc1S(=O)(=O)NCCSCc1ccco1 | -2.7% | i | -17.0% | -11.7% | -8.2%
CC(=O)OCC(=O)[C@@]1(O)[C@H](C)C[C@H]2C3C[C@H](F)C4=CC(=O)C=CC4(C)C3[C@@H](O)CC21C (stereo not given in full) | · | · | · | -4.2% | ·
COc1cc2ccccc2cc1C(=O)N/N=C/c1ccc2c(c1)OCO2 | ? | i | -15.5% | 11.1% | 6.31µM*
CCCCCCNC(=O)c1cccc(-c2ccc(C)c3ccccc23)n1 | 0.0% | -2.7% | -10.2% | 8.9% | 11.2µM*
COC(=O)c1ccc(C(=O)OC)c(NC(=O)CSCc2ccc(Br)cc2)c1 | -17.9% | -24.5% | -5.7% | -1.4% | 7.94µM*
O=S(=O)(c1ccccc1)N1CCC(O)(CSc2ccc(F)cc2)CC1 | -1.7%[7.66 µM] | -26.6% | 17.1% | 8.6% | -22.6%[7.66 µM]
COc1ccc(CCN(C(=O)C(F)(F)F)C(C(=O)NC2CCCCC2)c2cccs2)cc1 (stereo not given) | -3.6% | i | -6.1% | 4.6% | 6.31µM*
Cn1c(=O)c2cc(NC(=O)NCCc3cccs3)ccc2n1-c1ccc(C(C)(C)C)cc1 | -12.5% | -37.4% | · | -6.7% | -17.5%
c1ccc(-c2nnc(NC3=NCCC3)o2)cc1 | 11.3% | i | 17.9% | -32.0% | ?
COCCn1c(C)cc(O)c(C(c2ccccc2)N2CCN(C)CC2)c1=O (stereo not given) | 1.3% | i | -5.5% | · | -0.5%
O=C(OCc1ccccc1)/C(=C/c1cccc(Br)c1)NC(=O)c1ccco1 | 12.0% | -36.8% | 1.2% | -3.4% | 10µM*
CCOC(=O)c1[nH]c2c(c1Cc1ccccc1)C(=O)CC(c1ccc(C(C)(C)C)cc1)C2 (stereo not given) | 0.3% | i | -9.9% | · | 11.2µM*
CCOC(=O)c1ccc(NC(=O)C2(c3ccc(OC)cc3)CCOCC2)cc1 | -22.6% | -15.9%[57.5 µM] | 36.1% | 0.6% | ?
COc1ccc(-n2ncc3c(NC4CCCC4)ncnc32)cc1 | -21.5% | -17.9% | -8.4% | · | 7.94µM*
CC1(C(=O)N(Cc2ccccc2)Cc2ccccc2)CC1(Br)Br (stereo not given) | 5.1% | -58.5% | -11.3% | -6.6% | 3.98µM*
SMILES | HEK293 tox | PTHR1 agonist | RGS4 inh | GLP-1R agonist | GLP-1R inv ag
O=C1CCC(C(=O)Nc2cc(C(F)(F)F)ccc2-n2cncn2)=NN1 | -3.1% | i | 21.1% | -3.8% | 5.1%
O=C1NC[C@H](c2ccccc2)OC(=O)[C@@H](Cc2ccc(F)cc2)C/C=C\C[C@H]1CC(=O)N(CCO)Cc1ccccc1 | 3.2% | -41.3% | -17.8% | -11.3% | -4.1%
CCOC(=O)Nc1ccc2c(c1)N(C(=O)CN(CC)CC)c1ccccc1CC2 | ? | i | -8.2% | 6.4% | ?
Cc1cc(C)nc(N/N=C/C=C/c2ccccc2)n1 | 11.2µM* | i | -1.7% | -6.2% | ?
CCc1ccc(OCC(=O)NCCN(C)C)c(Br)c1 | 8.7% | i | 21.9% | 11.2% | 10µM*
O=C(Nc1ccccc1)/C(=C/c1cccc(Br)c1)NC(=O)c1ccco1 | 8.9% | -5.1% | 8.7% | 5.6% | 2.2%
Cc1ccc2c(c1)c1c(n2CC(O)CNC2CCCC2)CCCC1 (stereo not given) | ? | i | 6.2% | -0.6% | 11.2µM*
Cc1ccc(C(=O)N(CCc2ccccc2)Cc2ccccc2)cc1S(=O)(=O)N1CCCCC1 | 4.8% | -21.3% | 6.5% | 9.7% | ?
CN1CCCC1CCNc1ccc2sc3ccccc3c(=O)c2c1 (stereo not given) | ? | -7.3% | 14.1% | 5.8% | 14.1µM*
CC(C)NC(=O)Cn1ccc2cc(S(=O)(=O)N3CCCCCC3)ccc21 | -11.8% | i | 16.5% | · | -17.5%
CCC(C)c1ccc(NC(=O)N2CCOCC2)cc1 (stereo not given) | 18.2% | -9.7% | -12.1% | -1.1% | 11.9%
O=C(CSc1nc2ccccc2nc1Cc1ccc(Cl)cc1)N1CCCc2ccccc21 | ? | -15.5% | 7.9% | · | -5.0%
COC(=O)c1cccc(CN2C(=O)C(C)Oc3ccc(C)cc32)c1 (stereo not given) | 2.1% | -7.1% | · | 20.3% | ?
O=C(Nc1ncccc1O)c1cc2ccccc2o1 | ? | -38.4% | -34.8% | -25.8% | 11.2µM*
COc1ccc(CN2CCC(CO)(Cc3ccccc3C(F)(F)F)CC2)c(F)c1 | ? | -78.7% | -1.8% | -2.2% | 8.91µM*
COc1ccc(-c2cccc([C@H]3[C@@H]4C=CC[C@@H](C)[C@@H]4C(=O)N3Cc3ccccc3)c2)cc1 | -8.2% | -3.9% | -1.4% | -1.3% | ?
COc1ccc(-n2c(=O)c3ccc(C(=O)NCc4ccc(C)cc4)cc3n(CC(=O)Nc3ccc(F)cc3)c2=O)cc1 | -3.6% | -24.5% | -14.5% | -5.5% | 0.0%
COc1ccc(N2CCN(C(=O)NC34CC5CC(CC(C5)C3)C4)CC2)cc1 | -20.7% | -33.3% | -50.8% | -2.9% | 7.94µM*
